The full ranking holds about 13,000 compounds; the median of “IFI” is about 4, and the highest 2% start at about 17. This excerpt belongs to a sample that is enriched for the highest values.
test: GSK_TCMDC: Inhibition Frequency Index (IFI). The number of non-kinase HTS assays where a compound showed > 50 % inhibition, expressed as a percentage of the number of such assays in which the compound was tested; format: functional

SMILES	IFI [%]
N=C(/N=C(/NCCCCCCN/C(=N\C(=N)Nc1ccc(Cl)cc1)N1CCOCC1)N1CCOCC1)Nc1ccc(Cl)cc1	6.72
O=C(Nc1ccccc1)N(Cc1ccc(-c2cccc(CNC3CCCC3)c2)cc1)C1CCN(Cc2ccccc2)CC1	7.04
CCOc1ccc2nc3cc(N)ccc3c(N)c2c1	2.08
COc1ccc(NC(=O)Nc2ccc(C)c(-c3ccc(C(=O)NCCN4CCCC4)cc3)c2)cc1	0
CC1CN(c2cccc3c2nc(-c2cncc(C#N)c2)n3CCNCc2ccccc2)CC(C)O1 (stereo unspecified)	0
Cc1cc(=O)[nH]c(-n2nc(C)cc2NC(=O)C(c2ccccc2)c2ccccc2)n1	10.4
CCN(CC)/C(=N/C(=N)NCc1cccc(Cl)c1)NCCCCCCN/C(=N\C(=N)NCc1cccc(Cl)c1)N(CC)CC	13.8
CS(=O)(=O)CCNCc1nc(-c2ccc3c(=O)[nH]cnc3c2)cs1	22.6
COc1cccc(NC(=O)c2cc(Br)cc(N3CCN(c4ccncc4)CC3)c2)c1	12.5
CN(C)CC(O)COc1ccc(Nc2ncc([N+](=O)[O-])c(Nc3ccccc3O)n2)cc1 (stereo unspecified)	6.21
Cc1cc(N[C@@H](Cc2ccccc2)C(=O)NCc2cccc(F)c2)nc(NCCc2ccccc2)n1	9.3
N=C(N)Nc1ccc(OCCCCCOc2ccc(NC(=N)N)cc2)cc1	3.13
CC(CCCCC(=O)Nc1ccc(CC(C)NCCc2cccc(Cl)c2)cc1)NCCc1cccc(Cl)c1 (stereo unspecified)	4.29
Cc1cc(NC2CCCC2)nc(Nc2ccc(F)cc2)n1	9.09
CCn1c(-c2nonc2N)nc2c(-c3cccc(NC(=O)Nc4cccc(C#N)c4)c3)ncc(OCCCN)c21	16.7
CS(=O)(=O)c1ccc2c(c1)CCN(CCC1CCC(NC(=O)C(=Cc3ccc(Cl)cc3Cl)c3ccc(-c4ccccc4)cc3)CC1)CC2 (stereo unspecified)	5.48
O=C(/C=C/c1ccccc1Cl)Nc1ccc(Br)c(OCCN2CCCCC2)c1	5.52
CCc1ccc(-n2cc(C(=O)c3cc(Br)ccc3O)cc(C#N)c2=O)cc1	15.9
N#Cc1cc(C(=O)c2cc(Br)ccc2O)cn(C2CCCCC2)c1=O	2.78
Nc1nccc2ccc(-c3cccc(OCc4ccccc4)c3)cc12	19.8
COc1c(Br)cc(Br)cc1-c1ccc(CN2C3CCCC2CCC3)[nH]1	6.82
O=C(Nc1cccc(F)c1)NC1CCN(CCCCCNC(=O)C2CC2c2ccc(Cl)c(Cl)c2)CC1 (stereo unspecified)	11.5
Cc1ccc(NC(=O)c2cccc(C#N)c2)cc1-c1ccc(C(=O)Nc2ccncc2)cc1	24.6
COc1ccc(S(=O)(=O)Nc2ccc(C(=O)NCc3ccccc3C(F)(F)F)cc2)cc1N1CCN(CC2CC2)CC1	19.4
Cc1nn(-c2cccc(C(F)(F)F)c2)c2sc(C(=O)NC3CCN(C(C)C)CC3)cc12	10
c1ccc2c(CNCCCCCCNCc3c(OCC4CC4)ccc4ccccc34)c(OCC3CC3)ccc2c1	18.7
